Assay outcomes (PubChem BioAssay)
HSF-1 act: increases HSF-1 driven luciferase reporter signal; NIH3T3-HGL HSF-1 luciferase reporter, MG132, 8 h; 100% = twice DMSO control signal; activation, % at 9 µM; 1.7% of 300,000 active;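 active = mean replicate activation of at least 50% with a set share of replicates each reaching 50%; inconclusive = only one of those two conditions met; inactive = mean below 50% and too few replicates reaching it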
esBAF inh: SWI/SNF esBAF complex inhibition. 2% of 350,000 active. AID 602393. mouse ES cells, Bmi1-luciferase knock-in reporter, 24 h; 100% = twice the neutral-well signal. reporter increase, % at 12.5 µM; in the data active = activation above about 40%; inconclusive = no clear call, values can overlap the other calls;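 also: a rise in the Bmi1 reporter signal indicates esBAF inhibition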
Wnt bcat act: activates Wnt/beta-catenin signaling in a reporter cell assay | activation, % at 9.35 µM | activator, plate reader | 1.2% of 300,000 active; in the data active = activation above about 30%, passing the limit was not always enough; inconclusive = no clear call, values can overlap the other calls
MITF act: increases MITF-driven TRPM1 promoter luciferase signal; activation, % at 12.5 µM; SK-MEL-5 TRPM1-promoter luciferase, 24 h; % of positive control, neutral wells = 0; 0.75% of 300,000 active;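 active = mean activation of at least 80% with every replicate also reaching 80%; inconclusive = mean reaches 80% but some replicate falls short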
HSF1 inhib: HSF1 inhibition; NIH3T3-HGL HSE-luciferase, MG132-induced, luminescence 8 h; hits give low values; activity change, negative = inhibition, % at 7.5 µM (by protocol); 0.77% of 300,000 active; AID 2098;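 active = more than half of replicate wells show activity change below -50%, luminescence cut by over half; inconclusive = some wells, but at most half, below -50%; inactive = no replicate well below -50%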;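 also: luciferase reports HSF-1 transcriptional activity via heat shock element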
Numbers stand for hits; – = inactive; ? = inconclusive; · = no result shown. Rows were chosen to be rich in hits. Some 3.8% of all compounds tested hit in one or more screens of this group.

SMILES | HSF-1 act | esBAF inh | Wnt bcat act | MITF act | HSF1 inhib
COc1ccc(NC(=O)C(Cl)=C(Cl)Cl)cn1 | – | · | – | – | –
COc1ccccc1N1Cc2ccc(OC)c(OC)c2C1=O | – | – | – | – | –
COc1ccc(C(=O)Nn2c(SCC(=O)NC3CCCCC3)nc3ccccc3c2=O)cc1 | – | – | – | – | -64
CCOc1c2ccc(C(=O)NCCc3cccs3)cc2nn1CC | – | 45 | 32 | – | –
O=C1NC(=O)C(=Cc2ccc(Cl)cc2Cl)S1 | · | · | 39 | – | ·
Nc1ccccc1C#Cc1ccccc1 | – | 69 | 39 | 133 | –
Cc1ccc(Cl)cc1NC(=O)C[n+]1ccc(Cc2ccc([N+](=O)[O-])cc2)cc1 | 65 | · | – | – | –
CC(=O)N1N=C(c2ccccc2)CC1c1ccc(F)cc1 (stereo not given) | – | – | – | · | –
CCCN1C[C@@H](C)[C@H](OC)CN(C)C(=O)c2ccc(NC(=O)c3ccccn3)cc2OC[C@H]1C | · | – | · | · | ·
COc1ccc(C)c2sc(=NC(=O)c3ccccc3)n(C)c12 | – | 51 | ? | · | –
c1ccc(Nc2nc(-c3ccccc3)ns2)cc1 | 59.3 | – | – | – | –
C=CCc1ccccc1OCC(O)CN1CCN(CCN2C(=O)c3cccc4cccc(c34)C2=O)CC1 (stereo not given) | 61 | · | – | – | –
Cc1cccc(C)c1OCC(=O)NCc1nnc(SCC(=O)NC2CCCCC2C)n1C (stereo not given) | 94 | – | · | – | –
C/C(CC(=O)Nc1cccc2c1CCCC2)=N\NC(=O)c1ccccc1N | 57 | – | · | – | –
Nc1nc(F)nc2c1ncn2[C@@H]1O[C@H](CO)[C@@H](O)[C@H]1O | – | – | – | – | -56
Cn1nnnc1SCc1ccc(C(=O)Nc2ccccc2F)cc1 | – | – | · | – | –
Cn1cnnc1SCC(=O)Nc1ccc2nc(SCc3cccc4ccccc34)sc2c1 | – | · | · | – | –
Cc1noc(C)c1NC(=O)Nc1ccc2c(c1)C(=O)N([C@@H](C)CO)C[C@H](C)[C@@H](CN(C)Cc1ccc(C(=O)O)cc1)OCCCC[C@H](C)O2 | · | – | · | · | ·
CCOC(=O)CNC(=O)Cn1cnc2c(nnn2-c2ccc(F)cc2)c1=O | – | – | – | – | –
Cc1ccc(-c2cc(-c3ccc(F)cc3)n[nH]2)c(O)c1 | – | – | – | – | –
C[C@@H]1CN([C@@H](C)CO)C(=O)Cc2cc(NC(=O)Cc3ccccc3)ccc2O[C@H]1CN(C)S(=O)(=O)c1cccs1 | · | – | · | · | ·
COc1ccc(N2C(=O)c3ccccc3NC23CCC(C)CC3)cc1 (stereo not given) | – | · | · | – | –
CCOc1ccc(NC(=O)C2CC3CCC2C3)cc1 (stereo not given) | – | · | – | · | –
COc1cccc(C=NNC(=S)NC2CC3CCC2C3)c1O (stereo not given) | · | · | 37 | · | ·
Cn1nnnc1SCCNC/C=C/c1ccccc1 | 77 | – | · | – | –
SMILES | HSF-1 act | esBAF inh | Wnt bcat act | MITF act | HSF1 inhib
COCC(=O)N(C)C[C@H]1Oc2ncc(-c3ccc(C#N)cc3)cc2C(=O)N([C@H](C)CO)C[C@@H]1C | · | – | · | · | ·
Cc1c(C#N)c(NC(=O)CCl)n(Cc2ccc(F)cc2)c1C | – | · | – | – | –
S=c1[nH]c(-c2ccccc2)cn1/N=C/c1ccccc1Br | 64 | – | – | – | –
C[C@H](CO)N1C[C@H](C)[C@H](CN(C)Cc2ccc(Cl)c(Cl)c2)Oc2c(NC(=O)Nc3cccc4ccccc34)cccc2C1=O | · | – | · | · | ·
C[C@H]1CN([C@@H](C)CO)S(=O)(=O)c2ccc(-c3cccnc3)cc2O[C@@H]1CN(C)CC1CCOCC1 | · | – | · | · | ·
COc1ccc(NC(=O)N(C)C[C@H]2Oc3ccc(NC(=O)Cn4cnnn4)cc3C(=O)N([C@H](C)CO)C[C@H]2C)cc1 | · | – | · | · | ·
